Bioassay records as filed in PubChem.
The list is not random: actives were taken first. Their share in the collection is about 1.7%.
Measles CPE: compounds protecting cells from measles virus cytopathic effect, primary screen, measles RdRp inhibitor project, single point, MLSMR library, absorbance | Measles virus-infected cells, CPE protection | 140,000 tested, 1.5% active | protection (pct of control), % at 4 µM; in the data active = protection mostly above about 24%, no sharp cut-off; inactive = mostly below about 26%
sEH inhibitor: soluble epoxide hydrolase inhibitors, primary screen, biochemical, human sEH. AID 707, 2007. recombinant human sEH enzymatic activity assay. Bifunctional epoxide hydrolase 2 (Homo sapiens), P34913. 91,000 tested, 0.34% active. inhibition, % at 2 µM; in the data active = inhibition above about 80%
Target sequence (P34913 whole entry, looked up): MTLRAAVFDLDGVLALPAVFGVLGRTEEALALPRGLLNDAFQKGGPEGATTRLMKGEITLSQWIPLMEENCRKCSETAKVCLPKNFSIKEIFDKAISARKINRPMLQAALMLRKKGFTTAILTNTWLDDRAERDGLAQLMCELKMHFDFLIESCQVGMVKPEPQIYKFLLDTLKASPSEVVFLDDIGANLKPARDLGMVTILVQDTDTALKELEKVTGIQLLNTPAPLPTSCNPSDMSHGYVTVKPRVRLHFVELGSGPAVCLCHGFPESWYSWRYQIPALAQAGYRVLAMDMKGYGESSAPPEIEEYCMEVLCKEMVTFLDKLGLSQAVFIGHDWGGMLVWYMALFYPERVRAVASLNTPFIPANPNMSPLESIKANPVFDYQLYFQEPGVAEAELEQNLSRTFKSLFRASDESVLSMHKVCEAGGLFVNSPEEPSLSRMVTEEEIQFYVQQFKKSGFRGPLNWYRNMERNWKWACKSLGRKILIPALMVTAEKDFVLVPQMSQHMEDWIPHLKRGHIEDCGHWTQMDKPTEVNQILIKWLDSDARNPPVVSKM
LYP inh 2: PTPN22 phosphatase inhibitors, primary screen, biochemical, DiFMUP fluorescence, 2 µM; Tyrosine-protein phosphatase non-receptor type 22 (Homo sapiens), Q9Y2R2; 96,000 tested, 0.21% active; inhibition, % at 2 µM; recombinant LYP catalytic domain;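 active = inhibition at 2 µM at or above a set limit, the screen mean plus 3 SD, cut at about 24% in these data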;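 also: 0% = DMSO with enzyme and 100% = enzyme fully blocked by orthovanadate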
sEH activator: soluble epoxide hydrolase activators, primary screen, biochemical, human sEH. Bifunctional epoxide hydrolase 2 (Homo sapiens), P34913. purified human sEH enzymatic activity, activator screen. activation, % at 2 µM. 91,000 tested, 0.04% active. AID 717, 2007; in the data active = activation above about 37%
LYP act: LYP phosphatase activators, primary screen, biochemical, DiFMUP fluorescence, 2 µM | recombinant LYP; 0 = plate median, 100 = signal doubled | activation, % at 2 µM | 96,000 tested, 0.11% active | AID 697, 2007 | Tyrosine-protein phosphatase non-receptor type 22 (Homo sapiens), Q9Y2R2;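 active = activation at 2 µM above a set limit, the mean plus 5 SD, cut at about 37% in these data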
An asterisk follows results filed as active; . = no result shown.

SMILES	Measles CPE	sEH inhibitor	LYP inh 2	sEH activator	LYP act
CCc1c(C)nc2nc(NC(C)=O)[nH]n2c1=O	4	2	7	-4	-8
CCOc1ccc(S(=O)(=O)Nc2cccc(C(=O)N3CCN(c4ccc(OC)cc4)CC3)c2)cc1	84*	8	-8	-8	7
Nc1ccc2nc(-c3ccccc3)[nH]c2c1	57*	-6	8	5	-5
CC(C)c1ccc(N2C(=O)CC(Sc3nc4ccccc4o3)C2=O)cc1 (stereo unspecified)	30	1	24*	-2	-22
Cc1ccc(C(=O)NC(=S)Nc2ccc(S(=O)(=O)N3CCN(C)CC3)cc2)cc1	63*	14	-6	-13	9
CCOc1ccc(-n2c(C)nc3c(cnn3-c3ccc(Cl)cc3)c2=O)cc1	1	0	10	-2	-13
CC(C)CC(=O)NCCCN1CCN(CCCNC(=O)CC(C)C)CC1	25	3	-4	-2	3
Cc1cccc(NC(=O)Cn2c([N+](=O)[O-])cnc2C)c1C	3	.	.	.	.
CN(C)S(=O)(=O)c1ccc(NS(=O)(=O)/C=C/c2ccccc2)cc1	44*	-2	-10	2	6
O=C(/C=C/c1ccccc1)NC(NC(=S)Nc1ccc(C(=O)O)cc1)C(Cl)(Cl)Cl (stereo unspecified)	45*	.	.	.	.
O=C(CCC(=O)Nc1ccccc1)NNC(=O)C(c1ccccc1)c1ccccc1	18	.	.	.	.
CCOc1ccc(C(=O)CC(=O)C(=O)NCCc2ccc(OC)c(OC)c2)cc1	38*	.	.	.	.
Cc1cc(C)nc(SCC(=O)N/N=C/c2cccc([N+](=O)[O-])c2)n1	49*	.	.	.	.
Cc1c(C(=O)O)c2cc(O)ccc2n1-c1ccccc1	16	.	-13	.	10
C=CCC1(O)C(=O)N2C(=C1C(=O)OCC)c1ccc3ccccc3c1CC2(C)C (stereo unspecified)	61*	-2	7	0	-4
O=S1(=O)CCC(NC(=S)NCCNC(=S)NC2CCS(=O)(=O)C2)C1 (stereo unspecified)	28*	.	.	.	.
CCOC(=O)C1C(c2cc(OC)c(OC)c(OC)c2)NC(=S)NC1(O)C(F)(F)F (stereo unspecified)	11	-7	1	9	2
CC(=O)c1ccc(NS(=O)(=O)c2ccc(C)cc2)cc1	7	2	-7	1	10
CCOC(=O)c1sc(NC(=O)C(CC)Sc2nnc3c4ccccc4n(C(C)C)c3n2)nc1C (stereo unspecified)	21	.	4	.	-7
CCC(=O)c1ccc(N2CCCCCC2)c(F)c1	4	.	-12	.	9
CNS(=O)(=O)c1ccc(C)c(S(=O)(=O)NC)c1	21	.	.	.	.
COc1ccc(C(=O)CSc2nnc(CCc3ccccc3)n2-c2ccccc2)cc1	25*	-12	-2	10	6
CNC(=O)NC(=O)C(C)OC(=O)c1cc2c(s1)CCCCC2 (stereo unspecified)	29*	.	.	.	.
CCN1CCN(CCNC(=O)c2cn(Cc3ccccc3F)nn2)CC1	41*	-2	5	0	-8
CCn1c(SCC(=O)Nc2nc(-c3ccc(C)cc3)cs2)nnc1-c1ccccc1O	32*	18	10	-18	-6
SMILES	Measles CPE	sEH inhibitor	LYP inh 2	sEH activator	LYP act
COC(=O)C1CC(=O)c2ccsc2C1 (stereo unspecified)	7	.	.	.	.
O=C(CCC(=O)OCc1ccc(C(=O)Oc2ccccc2)cc1)Nc1cccc2ccccc12	79*	-9	-33	12	36
C=CCn1c(SCC(=O)Nc2nc(C)cs2)nnc1C(CO)NC(=O)c1ccccc1 (stereo unspecified)	24	6	3	-1	-4
Cc1cccn2c(NC(=O)c3cccs3)c(-c3ccccc3)nc12	14	.	.	.	.
CC(C)(C)NC(NC(=O)Cc1ccccc1)C(Cl)(Cl)Cl (stereo unspecified)	41	6	-2	-8	6
Cc1cccc2nc(CSc3ccccc3C(=O)O)cn12	54*	.	.	.	.
COC(=O)c1c(-c2ccc(C(C)(C)C)cc2)csc1NC(=O)C1C2CCC(O2)C1C(=O)O (stereo unspecified)	10	.	.	.	.
Nc1ccc2nc(-c3cccnc3)[nH]c2c1	12	.	.	.	.
CCn1c(C(=O)N2CCc3ccccc3C2)cc2oc3ccccc3c21	23	-15	3	13	-2
COC(=O)c1sccc1-n1cccc1C(=O)N1CCOCC1	6	-12	60*	11	-59
CCOC(=O)N1CCN(S(=O)(=O)c2ccc(OCC(=O)OC)c(C)c2)CC1	3	-11	4	8	-1
CC(=C/C(=O)O)/C(=C/c1ccccc1)C(=O)O	11	.	.	.	.
COc1cc(/C=C/C(=O)N2CCOCC2)ccc1OCc1ccccc1	94*	.	.	.	.
CCOC(=O)/C(C#N)=C1/C=C(C)NC(c2ccccc2O)=N1	16	0	-10	-2	5
CCOC(=O)c1cc(CC)sc1NC(=O)CC1Sc2ccc(C(F)(F)F)cc2NC1=O (stereo unspecified)	5	.	.	.	.
Cc1ccc(NC(=O)CN2C(=O)S/C(=C\c3cccn3-c3cccc(C(=O)O)c3)C2=O)c(C)c1	31	1	50*	0	-48
Cc1noc(C)c1C(=O)NCc1cccs1	44*	-10	-6	10	2
CCOC(=O)c1cccc(NC(=O)CSc2nnc(COc3ccccc3)n2CC)c1	3	4	8	-5	-8
CC(C)CNC(=O)c1cccc(NC(=O)c2ccco2)c1	22*	3	2	-3	-2
CCOC(=O)C(NC(=O)c1ccc(Cl)cc1Cl)(Nc1ccc(C)cc1)C(F)(F)F (stereo unspecified)	3	-9	9	7	-7
COC(=O)COc1ccc(S(=O)(=O)N2CCN(c3ccccc3F)CC2)cc1C	27*	8	-4	-11	6
O=C(Nc1cccc(-c2nc3cccnc3s2)c1)C1c2ccccc2Oc2ccccc21	6	.	.	.	.
O=C(O)c1ccccc1O	43*	.	.	.	.
CCn1cc(C(=O)NCCCN2CCC(C)CC2)c(=O)c2cc(S(=O)(=O)N3CCCC3)ccc21	3	.	.	.	.
O=C(c1ccc(S(=O)(=O)c2ccccc2Cl)c([N+](=O)[O-])c1)N1CCCCCC1	12	.	.	.	.
SMILES	Measles CPE	sEH inhibitor	LYP inh 2	sEH activator	LYP act
CCN1C/C(=C/c2cccc([N+](=O)[O-])c2)C(=O)/C(=C/c2cccc([N+](=O)[O-])c2)C1	0	.	.	.	.
CN1CCN(S(=O)(=O)c2cccc([N+](=O)[O-])c2)CC1	.	-35	-3	39*	5
CC(C)(C)SCCNC(=O)c1ccc(Cl)c(S(=O)(=O)N2CCOCC2)c1	.	86*	-7	-86	3
CC(=O)Nc1ccc(NC(=O)c2cc(C)nn2-c2ccccc2)cc1	53*	9	2	-9	-6
Cn1ncc(Cl)c1C(=O)Nc1ccc(Cl)cn1	28*	0	4	-3	-4
COc1ccc(N=Cc2c(O)[nH]c3ccccc23)cc1	46*	7	-4	-7	4
Cn1c(=O)c(=O)n(C)c2cc(S(=O)(=O)N3CCN(c4ccccc4F)CC3)ccc21	6	.	.	.	.
